Among the data in ChEMBL document CHEMBL4513216, “Probing the Open Global Health Chemical Diversity Library for Multistage-Active Starting Points for Next-Generation Antimalarials” (ACS Infect Dis, 2020) are INHIBITION values, retold here.

About 2,100 (3.2%) of roughly 65,000 compounds showed an effect of 50% or more. The median lay at about -52%. What follows is part of a selection rich in strong results, with near analogues and random picks from the rest.

The assay relates to Plasmodium falciparum. As to the kind of experiment: Screen against P. falciparum Asexual Blood Stage (ABS), at 5uM. Type of assay: functional, Dd2. As to conditions: tested at 5 uM.
With `c1ccc(C2CCN(c3ncnc4c3CCNC4)CC2)cc1`, the INHIBITION is 74.4%. With `O=C(Cc1ccc(F)cc1)N1C[C@H]2CCN[C@H]2C1`, the INHIBITION is 7.59%.

With `CCO[C@@H]1CC[C@H]2[C@H]1OCCN2CC1CCC1`, the INHIBITION is recorded as -47.6%.

As to `COc1ccccc1CC(=O)N(CCN1CCOCC1)Cc1ccco1`, the INHIBITION is -29.3%.

`CC(=O)N(c1ccc(C)cc1)c1nc(CN2CCCC(C)C2)cs1` (centres undefined): the INHIBITION is on record as 83.2%. As to `O=C1[C@H]2CN(C3CCOCC3)C[C@H]2CN1Cc1cccnc1`, the INHIBITION worked out at -28.2%. As for `COc1cc(CNCC(O)c2ccc(C)cc2)cc2c1OCCO2` (centres undefined), the INHIBITION worked out at 48.2%. `O=C(Nc1ccccc1)[C@H]1CN2CCC1C[C@@H]2Cn1cc(CO)nn1` (some centres undefined): the INHIBITION was -50.4%.

Turning to `c1ccc(-c2ncc3c(n2)C2(CCN(CC4CC4)C2)COC3)cc1` (centres undefined), the INHIBITION is 32%. Take `COc1ccccc1CNCc1nn(-c2ccccc2)c2c1CCC2`: the INHIBITION stood at 81.6%. In the case of `COCCN1CCO[C@@H]2CN(Cc3ccccn3)C[C@@H]2C1`, the INHIBITION is -86.9%. As for `CC(O)CN1CCC(CN(C)Cc2cc(F)cc3cccnc23)CC1` (centres undefined), the INHIBITION is 87.2%. `CCC1CN(CC(=O)NCCN2CCCCC2)c2ccccc2S1` (centres undefined): the INHIBITION is 72.3%.

For `CC(NCC1CCN(CCO)CC1)c1ccc(C(F)(F)F)cc1` (centres undefined), the INHIBITION is 89.1%. Regarding `COc1ccc(C[C@H]2CN(Cc3ccoc3)CC[C@H]2OC)cc1`, the INHIBITION came out at 75.1%. Take `Cc1cccc(CN2CCCC(O)(CNCc3ncccc3C)C2=O)c1` (centres undefined): the INHIBITION is reported as 82.1%. `CSc1ccccc1C(=O)C1CCCN(Cc2cc(C(C)C)[nH]n2)C1` (centres undefined): the INHIBITION is -93.2%.

With `Cc1cc(CN2C[C@@H]3CC[C@H]2CN(Cc2[nH]cnc2C)C3)on1`, the INHIBITION was -63.7%. `CC(=O)N1CC[C@H]2N(C)CC[C@@]2(C(=O)Nc2cccnc2)CC1`: the INHIBITION was -36%. For `CC[C@H]1CN2CC[C@H]1C[C@@H]2CNC(=O)NC1CCCCC1` the value was -27.6%; for `Cc1cccc(CN2C(=O)C[C@@H]3[C@@H]2CCN3Cc2ccsc2)n1`, -13%.

Regarding `COCCNC(=O)c1cn(C(C)(C)C)c2ncccc12`, the INHIBITION was -129%. As for `Cc1nocc1C(=O)N1CCOC2(COCCN(CC3CC3)C2)C1` (centres undefined), the INHIBITION was -103%. Consider `COCC(=O)N1CC[C@H]2[C@H]1CCN2CC(C)C`, for which the INHIBITION came out at -34.8%. Turning to `N#Cc1ccc(OC[C@]23COC[C@H]2CN(Cc2ccoc2)C3)nc1`, the INHIBITION is -15.7%.

On to `CC1CCN(C[C@H]2CN3CC[C@H]2C[C@@H]3CNC(=O)c2ccco2)CC1`, for which the INHIBITION is -36.5%. Take `Cc1noc(C)c1CN1CC[C@H]2[C@H]1CCN2CC1CCOCC1`: the INHIBITION was -92%. `Cc1ccccc1CN1CCCC1c1cccc(Nc2nccs2)n1` (centres undefined): the INHIBITION was 84.8%. On to `CN1C(Cn2cccn2)C[C@@H]2CN(Cc3cccnc3)CC[C@@H]21` (some centres undefined), for which the INHIBITION was 11.2%. `c1cc(CN2CCN(Cc3ccon3)C3(CCCCC3)C2)no1`: the INHIBITION is on record as -126%.

Turning to `O=C(NCCCOCC1CC1)Nc1ccc(-n2cncn2)c(F)c1`, the INHIBITION was 88.3%.

Turning to `COC(=O)c1ccc(C2SCC(=O)Nc3c2cnn3C(C)(C)C)cc1` (centres undefined), the INHIBITION is -53.3%. For `Fc1cnc(N2CCO[C@H]3CN(CC4CCC4)C[C@H]32)nc1`, the INHIBITION was -80%. For `Cc1cnc(CN2CC=C(c3c[nH]c4ncccc34)CC2)o1`, the INHIBITION is recorded as 12.6%. To `O=C(c1ccnnc1)N1CCN2C[C@H](Oc3cccnc3)C[C@H]2C1` belongs 5.43%. With `CC1=N[C@@]2(CC[C@@H]3CNC[C@@H]32)C(=O)N1CC(C)C`, the INHIBITION was -138%. For the compound `COC(=O)c1ccc(C2SCC(=O)Nc3ccsc32)cc1` (centres undefined), the INHIBITION is listed as -80.9%.

With `CCc1nc(CNC(C)Cn2cccn2)cs1` (centres undefined), the INHIBITION is recorded as -78.5%. For `c1cc(CO[C@@H]2CC[C@H]3[C@H]2OCCN3Cc2ccoc2)ccn1`, the INHIBITION was -169%. As for `CC(Cn1cncn1)NCCN1CCc2ccccc21` (centres undefined), the INHIBITION is -71.4%.

As for `CCCN(C)CC1CCN(c2ccc(Br)c(C)n2)C1` (centres undefined), the INHIBITION was 73.7%. As to `Cc1cnn(CC(C)NCC(=O)NC2CCOCC2)c1` (centres undefined), the INHIBITION came out at 14.5%. On to `CCCN1CCN(C(=O)Cc2nc(-c3ccco3)oc2C)CC1`, for which the INHIBITION is recorded as -36.9%. For `CC[C@H]1CN2CC[C@H]1C[C@@H]2CNCc1ccc(OC)cc1`, the INHIBITION was 7%. Take `CNc1cc(C)nc(N2C[C@H](C3CC3)[C@@H](N)C2)n1`: the INHIBITION is 88.3%. To `COc1cc(CNC(C)Cn2ccnc2)cc2c1OCO2` (centres undefined) belongs -46.3%; to `CN1CCCC1CNC(=O)CCCOc1ccc(Cl)cc1` (centres undefined), 78.2%; to `O=C(Nc1ccccc1)[C@H]1C[C@H]2CN(Cc3cccnc3)C[C@@H]1O2`, -15%. For `COCCN1CCN(Cc2ccoc2)Cc2cccnc21` the value was 21%; for `CC(C)CN1CCC2(CC1)C(=O)Nc1ccc(C(=O)N(C)C)cc12`, -21.2%; for `O=C(c1ccncc1)N1CCN2C[C@H](Oc3cncnc3)C[C@H]2C1`, -105%. Take `CS(=O)(=O)CCCNC1(c2cccc(Cl)c2)CCCC1`: the INHIBITION is given as 76%. For `c1cncc(OC[C@]23COC[C@H]2CN(Cc2ccsc2)C3)c1` the value was 20.3%; for `Cc1cnn(CC(C)NCc2ccncc2)c1` (centres undefined), 0.596%.
